# PubChem BioAssay
# Unmarked numbers belong to inactive results. For some assays here: Entries with a potency or affinity are not part of this list. Active and inactive are the calls of the source. Unless noted, how the calls were made is not given here.
# Tests used:
# [1] = antimalarial activity against Dd2 strain (AID 2302;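 active means growth inhibition above 50% at the single 2 µM test dose, taken to imply half-maximal potency below 2 µM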;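 further: 0% = DMSO untreated growth and 100% = chloroquine plus artemisinin killed control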); conditions: P. falciparum Dd2 in RBCs, LDH growth readout, 72 h; at 2 µM; active compounds read high
# [2] = HepG2 cytotoxicity, primary screen, cytotoxicity control for P. falciparum antimalarial project, cell-based, ATP luminescence (AID 2303;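 active means inhibition above 50%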;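 further: 0% = DMSO wells and 100% = digitonin-killed cells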); conditions: HepG2 viability, 24-48 h, at 10 µM, active compounds read high
# [3] = biological target: L-lactate dehydrogenase (Plasmodium falciparum (isolate CDC / Honduras)) (UniProt Q27743); assay: PfLDH activity inhibition – cell lysate, 3D7 strain, counter-screen for P. falciparum growth inhibition project (AID 2304);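 further: 0% = vehicle and 100% = reference inhibitor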; conditions: P. falciparum 3D7 crude extract, LDH APAD/NBT absorbance; at 2 µM; active compounds read high
# L-lactate dehydrogenase (Plasmodium falciparum (isolate CDC / Honduras)), sequence (Q27743 whole entry, looked up): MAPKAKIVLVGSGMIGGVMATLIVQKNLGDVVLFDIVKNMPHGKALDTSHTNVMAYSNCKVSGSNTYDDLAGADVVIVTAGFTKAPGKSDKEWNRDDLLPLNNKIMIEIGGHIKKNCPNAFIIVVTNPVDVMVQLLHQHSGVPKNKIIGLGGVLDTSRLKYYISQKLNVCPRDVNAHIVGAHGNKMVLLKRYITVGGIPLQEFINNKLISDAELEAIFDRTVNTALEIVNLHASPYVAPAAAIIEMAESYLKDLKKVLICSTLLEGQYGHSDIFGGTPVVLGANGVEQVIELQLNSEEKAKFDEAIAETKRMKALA
# [4] = inhibition of 3D7 malaria parasite growth – strain 3D7 (AID 2306);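 further: 0% = DMSO wells and 100% = chloroquine plus artemisinin control wells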; conditions: P. falciparum 3D7 erythrocytic growth, LDH absorbance, 72 h; at 2 µM; active compounds read high
# [5] = biological target: Calcium-dependent protein kinase 1 (Plasmodium falciparum (isolate 3D7)) (UniProt P62344); assay: PfCDPK1 kinase inhibitors, biochemical, TCAMS library (AID 1159585; cut-off not given, nearly all actives have IC50 up to about 0.98 µM;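 further: inhibitors leave more ATP so luminescence rises with inhibition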); conditions: recombinant PfCDPK1, Kinase-Glo ATP depletion luminescence
# Calcium-dependent protein kinase 1 (Plasmodium falciparum (isolate 3D7)), sequence (P62344 whole entry, looked up): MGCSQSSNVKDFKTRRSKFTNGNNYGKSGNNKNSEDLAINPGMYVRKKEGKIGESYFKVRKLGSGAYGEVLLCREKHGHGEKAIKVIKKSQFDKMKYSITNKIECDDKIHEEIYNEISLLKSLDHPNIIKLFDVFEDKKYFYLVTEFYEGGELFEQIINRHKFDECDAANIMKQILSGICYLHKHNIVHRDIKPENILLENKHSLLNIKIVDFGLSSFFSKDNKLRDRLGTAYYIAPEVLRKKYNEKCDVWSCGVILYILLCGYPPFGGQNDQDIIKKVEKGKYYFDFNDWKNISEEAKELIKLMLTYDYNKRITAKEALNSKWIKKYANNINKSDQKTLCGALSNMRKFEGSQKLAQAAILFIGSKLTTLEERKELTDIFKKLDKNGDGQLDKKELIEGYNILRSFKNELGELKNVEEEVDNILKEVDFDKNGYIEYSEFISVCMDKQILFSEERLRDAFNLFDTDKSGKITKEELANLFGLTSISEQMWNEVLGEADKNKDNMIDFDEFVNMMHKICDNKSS
# [6] = biological target: Plasmodium falciparum protein kinase 6 (PK6, PF3D7_1337100) (UniProt Q8IDW1); assay: PfPK6 kinase inhibitors, biochemical, TCAMS library (AID 1159586); conditions: recombinant PfPK6, Kinase-Glo ATP depletion luminescence
# Plasmodium falciparum protein kinase 6 (PK6, PF3D7_1337100), sequence (Q8IDW1 1-305): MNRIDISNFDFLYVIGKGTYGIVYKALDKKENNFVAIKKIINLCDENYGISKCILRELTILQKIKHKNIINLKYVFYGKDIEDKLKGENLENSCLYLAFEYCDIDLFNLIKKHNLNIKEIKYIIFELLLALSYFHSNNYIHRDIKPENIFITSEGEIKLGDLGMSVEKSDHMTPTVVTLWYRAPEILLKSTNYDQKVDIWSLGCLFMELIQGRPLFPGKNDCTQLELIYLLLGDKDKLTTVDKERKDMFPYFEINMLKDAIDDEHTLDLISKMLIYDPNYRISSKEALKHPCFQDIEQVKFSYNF
# [7] = biological target: Protein kinase 7 (PK7), Plasmodium falciparum 3D7 (PF3D7_0213400) (UniProt Q7YTF7); assay: inhibition of Plasmodium PK7 catalytic activity – biochemical, TCAMS antimalarial set, Kinase-Glo luminescence (AID 1159587); conditions: recombinant PfPK7, Kinase-Glo ATP depletion luminescence
# Protein kinase 7 (PK7), Plasmodium falciparum 3D7 (PF3D7_0213400), sequence (Q7YTF7 1-343): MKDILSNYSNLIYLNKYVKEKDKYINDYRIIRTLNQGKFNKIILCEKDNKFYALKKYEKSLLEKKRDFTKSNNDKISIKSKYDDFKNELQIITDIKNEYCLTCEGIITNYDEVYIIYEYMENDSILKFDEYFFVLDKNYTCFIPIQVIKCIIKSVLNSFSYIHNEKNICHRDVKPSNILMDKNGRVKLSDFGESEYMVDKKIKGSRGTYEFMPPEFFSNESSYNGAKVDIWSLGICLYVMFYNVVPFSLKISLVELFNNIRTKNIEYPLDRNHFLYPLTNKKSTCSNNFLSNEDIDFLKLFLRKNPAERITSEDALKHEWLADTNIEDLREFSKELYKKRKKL
# [8] = biological target: Calcium-dependent protein kinase 4 (Plasmodium falciparum (isolate 3D7)) (UniProt Q8IBS5); assay: PfCDPK4 kinase inhibitors, biochemical, TCAMS library (AID 1159588; cut-off not given, nearly all actives have IC50 up to about 0.91 µM); conditions: recombinant PfCDPK4, Kinase-Glo ATP depletion luminescence
# Calcium-dependent protein kinase 4 (Plasmodium falciparum (isolate 3D7)), sequence (Q8IBS5 whole entry, looked up): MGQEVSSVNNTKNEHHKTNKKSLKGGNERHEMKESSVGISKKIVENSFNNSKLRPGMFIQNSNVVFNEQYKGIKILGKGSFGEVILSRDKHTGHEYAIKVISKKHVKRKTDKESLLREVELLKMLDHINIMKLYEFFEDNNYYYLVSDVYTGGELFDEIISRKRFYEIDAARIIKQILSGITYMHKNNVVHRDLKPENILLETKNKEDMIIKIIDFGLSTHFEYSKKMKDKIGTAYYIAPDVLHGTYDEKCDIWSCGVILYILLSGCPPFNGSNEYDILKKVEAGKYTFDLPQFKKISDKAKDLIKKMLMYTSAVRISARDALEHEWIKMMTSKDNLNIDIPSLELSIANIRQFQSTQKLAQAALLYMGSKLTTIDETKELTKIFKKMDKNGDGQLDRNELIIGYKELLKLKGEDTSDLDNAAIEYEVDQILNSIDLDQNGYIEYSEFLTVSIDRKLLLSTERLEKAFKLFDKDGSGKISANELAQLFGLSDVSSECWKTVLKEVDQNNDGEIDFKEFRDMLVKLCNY
SMILES,growth inhibition [1],inhibition [2],inhibition [3] [%],growth inhibition [4],outcome [5],outcome [6],outcome [7],outcome [8]
Cc1cccc2[nH]c(-c3ccc(-c4cccc(CN5CCCC(O)C5)c4)s3)nc12 (stereo not given),18%,13%,2,95% (active),inactive,inactive,inactive,inactive
CCC(CC)(CCC#N)CN(C[C@@H](O)[C@H](Cc1ccccc1)NC(=O)OC(C)(C)C)S(=O)(=O)c1ccc(OC)cc1,66% (active),-12%,0,82% (active),inactive,inactive,inactive,inactive
NC(=O)c1ccc(C(=O)Nc2cccc(-c3csc(-c4nc5ccccc5[nH]4)c3)c2)cc1,35%,14%,-4,100% (active),inactive,inactive,inactive,inactive
COc1ccc(NC(=O)[C@H](Cc2ccccc2)Nc2cc(C)nc(NCCc3ccccn3)n2)cc1,39%,-7%,-3,99% (active),inactive,inactive,inactive,inactive
c1ccc2c(NCCCCCCCCNc3ccnc4ccccc34)ccnc2c1,35%,57% (active),-1,101% (active),inactive,inactive,inactive,inactive
Cc1ccccc1OCC(O)CNC1CCC(NCC(O)COc2ccccc2C)CC1 (stereo not given),24%,96% (active),0,98% (active),inactive,inactive,inactive,inactive
CCOc1cc(C=NNc2nc3ccccc3[nH]2)ccc1OCc1ccc([N+](=O)[O-])cc1,1%,2%,-6,100% (active),inactive,inactive,inactive,inactive
O=S(=O)(Nc1cccc(CCN2CCC(N3CCCCC3)CC2)c1)c1ccc(Cl)cc1,23%,18%,-1,94% (active),inactive,inactive,inactive,inactive
Cc1ccc(CNc2cc(C(F)(F)F)nc(-c3ccc(S(C)(=O)=O)cc3)n2)cc1,72% (active),2%,-4,89% (active),inactive,inactive,inactive,inactive
Nc1ccc2[nH]cc(C3CCN(CC4CCC(NC(=O)/C=C/c5ccc(Cl)c(Cl)c5)CC4)CC3)c2n1 (stereo not given),93% (active),18%,1,100% (active),inactive,inactive,inactive,inactive
COc1cc(NC(=O)N2CCOC(CCN3CCC(c4ccccc4)CC3)(c3ccc(Cl)c(Cl)c3)C2)cc(OC)c1 (stereo not given),73% (active),12%,0,93% (active),inactive,inactive,inactive,inactive
O=C(Nc1cccc(CN2CCCN(CCc3ccccc3)CC2)c1)c1cc2ccccc2s1,39%,37%,4,93% (active),inactive,inactive,inactive,inactive
Nc1nc2c(c(=O)[nH]1)-c1cccc(Br)c1CC2,-3%,66% (active),0,97% (active),inactive,inactive,inactive,inactive
CC(C)C(NC(=O)Cc1cccc2ccccc12)C(=O)Nc1cccc(C#N)c1 (stereo not given),91% (active),-3%,0,92% (active),inactive,inactive,inactive,inactive
COc1ccc(/C=C/C(=O)Nc2ccc(-c3ccncc3)cc2)cc1CCCN(C)C,86% (active),3%,1,102% (active),inactive,inactive,inactive,inactive
Nc1ccnc2ccc(OCCCCCCc3ccccc3)cc12,99% (active),96% (active),1,100% (active),inactive,inactive,inactive,inactive
Cc1ccc(N2CCc3c(-c4cc5cccnc5nc4C)cc(C)nc32)c(Cl)c1,90% (active),-14%,3,96% (active),inactive,inactive,inactive,inactive
CCCNC(=O)c1cncc(-c2ccc(CNCCCc3ccccc3)cc2)c1,29%,-13%,0,101% (active),inactive,inactive,inactive,inactive
CC1=C(C(=O)Nc2ccccc2)C(c2ccc([N+](=O)[O-])cc2)n2ncc(C(=O)Nc3ccccc3)c2N1 (stereo not given),68% (active),9%,-1,86% (active),inactive,inactive,inactive,inactive
O=C(c1ccc(F)c2ccccc12)N1CCc2cc3nccc(N4CCN5CCC[C@H]5C4)c3cc21,54% (active),-8%,-5,90% (active),inactive,inactive,inactive,inactive

SMILES,growth inhibition [1],inhibition [2],inhibition [3] [%],growth inhibition [4],outcome [5],outcome [6],outcome [7],outcome [8]
Cc1cc(O)c2c(c1)OC(C)(C)C=C2C1=CCN(Cc2ccccc2)CC1,1%,-2%,-3,96% (active),inactive,inactive,inactive,inactive
NC1=NC2(CCCC2)C(c2ccc(Cl)c(Cl)c2)C(N)=N1 (stereo not given),3%,7%,-1,92% (active),inactive,inactive,inactive,inactive
O=C(Nc1ccc(C(=O)OC[C@@H]2CCCN3CCCC[C@H]23)cc1)c1ccc(Cl)c(Cl)c1,37%,20%,0,99% (active),inactive,inactive,inactive,inactive
CCOC(=O)c1[nH]c(-c2ccccc2)nc1NC(=S)NC1CCCCC1,1%,6%,1,96% (active),inactive,inactive,inactive,inactive
CCOc1c(CNCCCNc2cc(=O)c3ccccc3[nH]2)cc(I)cc1C(C)(C)C,89% (active),17%,-4,102% (active),inactive,inactive,inactive,inactive
O=c1c(NCCCN(Cc2ccc(F)cc2)c2ccccn2)c(NCc2cccnc2)c1=O,92% (active),-2%,-2,101% (active),inactive,inactive,inactive,inactive
O=C(NC(Cc1ccccc1)C(=O)O)c1cc(=O)c2ccccc2o1 (stereo not given),10%,53% (active),-6,99% (active),inactive,inactive,inactive,inactive
COc1cc2nc(NCCCO)nc(Nc3ccc(Oc4ccccc4)cc3)c2cc1OC,101% (active),24%,0,101% (active),inactive,inactive,inactive,inactive
COc1ccc(-n2ccnc2)cc1CNC1CCN(CC2Cn3c(=O)ccc4ccc(F)c2c43)CC1 (stereo not given),18%,25%,-1,99% (active),inactive,inactive,inactive,inactive
COc1cccc2c(NN=Cc3cccc([N+](=O)[O-])c3)ccnc12,47%,12%,-7,100% (active),inactive,inactive,inactive,inactive
COc1ccc2nc(C)cc(NN=Cc3cccc([N+](=O)[O-])c3)c2c1,97% (active),6%,7,102% (active),inactive,inactive,inactive,inactive
c1ccc2[nH]c(-c3ccc(-c4ccc(CN5CCN(c6ccncc6)CC5)cc4)cc3)nc2c1,100% (active),48%,-3,101% (active),inactive,inactive,inactive,inactive
CCc1c(C(=O)NC2CCC(N3CCC(c4ccccc4OC)CC3)CC2)[nH]c2ccc(Br)cc12 (stereo not given),98% (active),85% (active),-1,101% (active),inactive,inactive,inactive,inactive
CCNc1cc(C(=O)N[C@@H](Cc2ccccc2)[C@H](O)CNC2CCSCC2)cc(N2CCCC2=O)c1,98% (active),0%,-1,99% (active),inactive,inactive,inactive,inactive
Oc1cccc2ccc(Nc3ccccn3)nc12,93% (active),72% (active),3,99% (active),inactive,inactive,inactive,inactive
COc1ccc(CCCON2C(N)=NC(N)=NC2(C)C)cc1,94% (active),61% (active),-1,95% (active),inactive,inactive,inactive,inactive
COc1ccc2nc3cc(Cl)ccc3c(NCCO)c2c1,93% (active),12%,9,101% (active),inactive,inactive,inactive,inactive
FC(F)(F)c1cccc(Nc2nc(-c3ccccc3)nc3ncccc23)c1,97% (active),17%,-1,97% (active),inactive,inactive,inactive,inactive
CCc1ccc(-c2nc3cc(NC(=O)c4cc([N+](=O)[O-])cc([N+](=O)[O-])c4)ccc3o2)cc1,12%,12%,2,93% (active),inactive,inactive,inactive,inactive
O=C(Nc1cccc(OC2CCN(Cc3ccccc3)CC2)c1)Nc1cccc([N+](=O)[O-])c1,48%,10%,0,101% (active),inactive,inactive,inactive,inactive
